# Data reported in PubChem BioAssay (EPA / NIEHS).
# Inconclusive results are not listed. The source holds several records for some structures; these can differ, active in one and inactive in another. The source made the active and inactive calls. The calls were made as follows, unless noted: active = hit-call score of the fitted dose curve at least 0.9, where 1 is the maximum; inconclusive = response in the unintended direction; inactive = score below 0.9.
# Key:
# [1] = biological target: CCAAT/enhancer-binding protein beta (Homo sapiens) (UniProt P17676); test: ATG_C_EBP_CIS: Attagene CIS-FACTORIAL HepG2 Assay for human CCAAT/Enhancer Binding Protein (C/EBP) beta (AID 2282927; active = hit-call score of the fitted dose curve at least 0.9, where 1 is the maximum; inactive = score below 0.9); conditions: HepG2 Attagene cis-factorial transcription factor reporter; actives raise or lower the signal
# Procedure, shortened: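 Transiently transfected HepG2 (MRTU library, endogenous TF-driven promoters); 24 h dosing; total RNA → oligo(dT) RT → PCR → 6-FAM primer extension → HpaI digest → CE; fit bidirectionally vs DMSO.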
# [2] = ATG_VDRE_CIS: Attagene CIS-FACTORIAL HepG2 Assay for human Vitamin D Receptor Element (VDRE) (AID 2282968; active = hit-call score of the fitted dose curve at least 0.9, where 1 is the maximum; inactive = score below 0.9); conditions: HepG2 VDRE cis-reporter transcription, actives raise or lower the signal
# Procedure, shortened: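 Cell-based multiplexed reporter format in human liver HepG2 cells, 24 h post-dose. Fluorescence from capillary electrophoresis of reporter cDNA gives the signal, with DMSO as negative control and baseline.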
# [3] = biological target: Glucocorticoid receptor (Homo sapiens) (UniProt P04150); test: ATG_GR_TRANS: Attagene TRANS-FACTORIAL HepG2 Assay for human Glucocorticoid Receptor (GR) (AID 2282978); conditions: HepG2 Attagene TRANS GR reporter, mRNA transcription;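 also: activators score as hits since higher reporter transcript over DMSO is fitted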
# Procedure, shortened: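 HepG2 cells transiently transfected with multiplexed reporter units in which chimeric NR-GAL4 proteins drive GAL4-UAS reporters; 24 h compound exposure. Reporter mRNA measured by RT-PCR, 6-FAM labelling, HpaI digestion and capillary electrophoresis; gain-of-signal fitted versus DMSO.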
# [4] = biological target: Oxysterols receptor LXR-alpha (Homo sapiens) (UniProt Q13133); test: ATG_LXRa_TRANS: Attagene TRANS-FACTORIAL HepG2 Assay for human Liver X Receptor alpha (LXRa) (AID 2282980); conditions: HepG2 Attagene TRANS reporter, LXRa transactivation
# Procedure, shortened: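 HepG2 cells were transiently transfected with multiplexed reporter units driven by chimeric LXRa–GAL4 fusion proteins, then dosed for 24 h. Reporter mRNA was quantified by RT-PCR, fluorescent labelling and capillary electrophoresis; gain of signal fitted against DMSO baseline.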
# [5] = biological target: Nuclear receptor subfamily 4 group A member 2 (Homo sapiens) (UniProt P43354); test: ATG_NURR1_TRANS: Attagene TRANS-FACTORIAL HepG2 Assay for human Nuclear Receptor Related Protein 1 (NURR1) (AID 2282985); conditions: HepG2 Attagene TRANS reporter, mRNA readout
# Procedure, shortened: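 HepG2 / transient MRTU transfection / 24 h compound exposure / RT-PCR + CE fluorescence of reporter mRNA / gain-of-signal vs DMSO.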
# [6] = biological target: human Peroxisome Proliferator-activated Receptor delta (PPARd), PPARD (gene 5467) (UniProt Q03181); test: ATG_PPARd_TRANS: Attagene TRANS-FACTORIAL HepG2 Assay for human Peroxisome Proliferator-activated Receptor delta (PPARd) (AID 2283002)
# Procedure, shortened: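 Read-out: reporter mRNA induction, quantified by fluorescent RT-PCR products resolved by capillary electrophoresis. Human HepG2 liver cells carried transiently transfected Gal4-UAS reporter constructs with chimeric NR-Gal4 fusions. Cells were dosed for 24 h; DMSO served as baseline.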
# [7] = biological target: Nuclear receptor subfamily 1 group I member 2 (Homo sapiens) (UniProt O75469); test: ATG_PXR_TRANS: Attagene TRANS-FACTORIAL HepG2 Assay for human Pregnane X Receptor (PXR) (AID 2283008)
# Procedure, shortened: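 Fluorescence intensity of FAM-labelled, HpaI-digested reporter amplicons, separated by capillary electrophoresis, quantifies induction. HepG2 cells with PXR-Gal4 trans-reporter system were exposed 24 h; DMSO defines baseline.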
# [8] = read-out: Interleukin-8 (IL8), CXCL8 (gene 3576); test: BSK_3C_IL8: BioMAP Diversity Plus: 3C Assay for Interleukin-8 (IL8) Biomarker Activity (AID 2283020; active = hit-call score of the fitted dose curve at least 0.9, where 1 is the maximum; inactive = score below 0.9); conditions: primary human endothelial cells (HUVEC); actives raise or lower the signal
# Procedure, shortened: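 Primary human umbilical vein endothelial cells (3C system) were exposed to test chemical for 24 h, then IL-8 was quantified by ELISA. Responses were fitted bidirectionally against DMSO vehicle as baseline.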
# [9] = read-out: Thrombomodulin, THBD (gene 7056); test: BSK_3C_Thrombomodulin: BioMAP Diversity Plus: 3C Assay for Thrombomodulin Biomarker Activity (AID 2283029; active = hit-call score of the fitted dose curve at least 0.9, where 1 is the maximum; inactive = score below 0.9); conditions: primary human endothelial cells (HUVEC); actives raise or lower the signal
# Procedure, shortened: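 Primary human umbilical vein endothelial cells (3C system) were exposed to chemical for 24 h, then thrombomodulin levels were measured by ELISA. Activity was fitted bidirectionally against the DMSO negative control as baseline.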
# [10] = read-out: Vascular cell adhesion molecule 1 (VCAM1), VCAM1 (gene 7412); test: BSK_CASM3C_VCAM1: BioMAP Diversity Plus: CASM3C Assay for Vascular cell adhesion molecule 1 (VCAM1) Biomarker Activity (AID 2283055; active = hit-call score of the fitted dose curve at least 0.9, where 1 is the maximum; inactive = score below 0.9;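 also: VCAM-1 protein level quantified by ELISA on the cells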); conditions: primary human coronary artery smooth muscle cells; actives raise or lower the signal
# [11] = read-out: CD40, CD40 (gene 958); test: BSK_SAg_CD40: BioMAP Diversity Plus: SAg Assay for CD40 Biomarker Activity (AID 2283088; active = hit-call score of the fitted dose curve at least 0.9, where 1 is the maximum; inactive = score below 0.9); conditions: primary human HUVEC with PBMC; actives raise or lower the signal
# Procedure, shortened: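 Human umbilical vein endothelial cells co-cultured with PBMC; CD40 levels measured by ELISA with fluorescence read-out 24 h after chemical dosing. Gain or loss of signal fitted bidirectionally against DMSO baseline.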
# [12] = ATG_XTT_Cytotoxicity: Cytotoxicity Assessment in the Attagene TRANS-FACTORIAL HepG2 Assay (AID 2283584)
# Procedure, shortened: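 HepG2 human liver cells, transiently transfected with multiple GAL4-UAS reporter units, were dosed and read at 24 h by XTT as cell number. Loss of signal was fitted relative to DMSO negative control baseline.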
# [13] = ACEA_ER_AUC_viability: ACEA Biosciences xCELLigence Real-Time Cell Analysis on Estrogen Receptor Agonism for Viability (AID 2283782);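 also: continuous compound exposure with impedance area under curve over 80 h; hit means loss of impedance signal meaning reduced cell growth or viability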
# Procedure, shortened: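 T47D cells preconditioned in phenol red-free RPMI with charcoal-stripped FBS, then dosed with 8-point 1:4 series from 100 uM (up to 0.5% DMSO). Impedance monitored up to ~80 h; area-under-curve loss versus DMSO taken as viability.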
# [14] = ATG_PPRE_CIS: Attagene CIS-FACTORIAL HepG2 Assay for human Peroxisome Proliferator-activated Response Element (PPRE) (AID 2282958; active = hit-call score of the fitted dose curve at least 0.9, where 1 is the maximum; inactive = score below 0.9); conditions: HepG2 PPRE cis-element reporter, Attagene transcription factor profiling; actives raise or lower the signal
# Procedure, shortened: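 HepG2 cells transiently transfected with multiplexed cis-element reporter units measure endogenous transcription factor activity. After 24 h compound exposure, reporter mRNA is quantified by RT-PCR, 6-FAM labeling, HpaI digestion and capillary electrophoresis; bidirectional fits are made against DMSO baseline.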
# [15] = biological target: Oxysterols receptor LXR-beta (Homo sapiens) (UniProt P55055); test: ATG_LXRb_TRANS: Attagene TRANS-FACTORIAL HepG2 Assay for human Liver X Receptor beta (LXRb) (AID 2282981); conditions: HepG2 Attagene TRANS GAL4-LXRb reporter, mRNA
# Procedure, shortened: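 Gain-of-signal mRNA reporter endpoint, DMSO as negative control. Transiently transfected HepG2 cells carrying the NR-Gal4 chimera and GAL4-UAS reporter units were treated 24 h; transcripts quantified by RT-PCR and capillary electrophoresis fluorescence.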
# [16] = biological target: Peroxisome proliferator-activated receptor gamma (Homo sapiens) (UniProt P37231); test: ATG_PPARg_TRANS: Attagene TRANS-FACTORIAL HepG2 Assay for human Peroxisome Proliferator-activated Receptor-gamma (PPARg) (AID 2283007)
# Procedure, shortened: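 HepG2 cells transiently transfected with multiplexed GAL4-UAS reporter units and exogenous chimeric NR-Gal4 proteins; reporter mRNA quantified after 24 h compound exposure by RT-PCR, fluorescent labelling, HpaI digestion and capillary electrophoresis; gain-of-signal fitted versus DMSO baseline.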
# [17] = CCTE_Harrill_HTTr_Viability_MCF7: CCTE's 6-hour Cell Viability Assessment for the High-Throughput Transcriptomics (HTTr) Platform, in MCF-7 cells cultured in DMEM + 10% fetal bovine serum, Harrill Lab (AID 2284010; active = hit-call score of the fitted dose curve at least 0.9, where 1 is the maximum; inactive = score below 0.9)
# Procedure, shortened: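 Membrane integrity was scored by high-content imaging of propidium iodide dye exclusion after a 6 h exposure across an eight-point dilution series. Data were fitted bidirectionally relative to DMSO as negative control and baseline.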
# [18] = biological target: Bile acid receptor (Homo sapiens) (UniProt Q96RI1); test: ATG_IR1_CIS: Attagene CIS-FACTORIAL HepG2 Assay for human Nuclear Receptor Subfamily 1 Group H Member 4 (NR1H4), IR1 submotif (AID 2282946; active = hit-call score of the fitted dose curve at least 0.9, where 1 is the maximum; inactive = score below 0.9); conditions: IR1 reporter transcription, actives raise or lower the signal
# Procedure, shortened: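 HepG2 cells transiently transfected with multiple cis-promoter-driven reporter units to measure endogenous transcription factor activity; 24 h exposure. Reporter mRNA read by RT-PCR, FAM labelling, HpaI digestion and capillary electrophoresis. Bidirectional fit versus DMSO.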
# [19] = biological target: human RAR-related Orphan Receptor beta (RORb), RORB (gene 6096) (UniProt Q92753); test: ATG_RORb_TRANS: Attagene TRANS-FACTORIAL HepG2 Assay for human RAR-related Orphan Receptor beta (RORb) (AID 2283010)
# Procedure, shortened: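 HepG2 cells were transiently transfected with multiplexed GAL4-UAS reporter units expressing chimeric nuclear receptor–GAL4 proteins, then dosed for 24 h. Reporter mRNA was quantified by RT-PCR with fluorescent labelling and capillary electrophoresis; gain of signal was fitted relative to DMSO.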
# [20] = biological target: Retinoic acid receptor RXR-alpha (Homo sapiens) (UniProt P19793); test: ATG_RXRa_TRANS: Attagene TRANS-FACTORIAL HepG2 Assay for human Retinoid X Receptor alpha (RXRa) (AID 2283012)
# Procedure, shortened: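 HepG2 cells transiently transfected with multiplexed GAL4-UAS reporter units and chimeric NR-GAL4 fusions, dosed 24 h. Reporter mRNA measured by RT-PCR, FAM labelling, HpaI digestion and capillary electrophoresis; gain-of-signal fitted relative to DMSO baseline.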
# Sequence of Retinoic acid receptor RXR-alpha (Homo sapiens) (P19793 whole entry, looked up, the tested form may be a part): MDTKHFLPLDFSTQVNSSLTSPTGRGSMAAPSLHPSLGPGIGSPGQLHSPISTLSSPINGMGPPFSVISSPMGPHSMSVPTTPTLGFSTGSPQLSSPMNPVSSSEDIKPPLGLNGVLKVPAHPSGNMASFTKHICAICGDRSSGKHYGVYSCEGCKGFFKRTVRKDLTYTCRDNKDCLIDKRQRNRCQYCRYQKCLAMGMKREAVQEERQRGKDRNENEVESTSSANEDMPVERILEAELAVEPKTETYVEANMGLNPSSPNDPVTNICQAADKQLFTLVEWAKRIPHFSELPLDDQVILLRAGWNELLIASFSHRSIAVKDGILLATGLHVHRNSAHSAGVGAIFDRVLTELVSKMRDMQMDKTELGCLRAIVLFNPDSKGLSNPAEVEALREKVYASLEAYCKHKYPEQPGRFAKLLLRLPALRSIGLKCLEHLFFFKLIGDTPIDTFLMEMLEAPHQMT
# Sequence of human RAR-related Orphan Receptor beta (RORb), RORB (gene 6096) (Q92753 whole entry, looked up, the tested form may be a part): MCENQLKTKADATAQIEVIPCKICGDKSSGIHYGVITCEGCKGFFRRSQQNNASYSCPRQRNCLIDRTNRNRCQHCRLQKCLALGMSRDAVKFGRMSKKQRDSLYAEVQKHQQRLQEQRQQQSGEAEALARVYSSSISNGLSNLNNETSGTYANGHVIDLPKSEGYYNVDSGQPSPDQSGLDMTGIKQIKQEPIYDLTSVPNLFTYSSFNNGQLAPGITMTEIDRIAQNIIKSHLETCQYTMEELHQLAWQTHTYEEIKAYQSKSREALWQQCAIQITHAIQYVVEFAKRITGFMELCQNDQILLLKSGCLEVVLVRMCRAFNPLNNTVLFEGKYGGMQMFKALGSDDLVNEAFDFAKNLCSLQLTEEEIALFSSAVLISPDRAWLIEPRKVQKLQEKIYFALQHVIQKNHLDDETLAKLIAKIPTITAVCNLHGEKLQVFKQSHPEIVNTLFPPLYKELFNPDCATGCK
# Sequence of Oxysterols receptor LXR-beta (Homo sapiens) (P55055 whole entry, looked up, the tested form may be a part): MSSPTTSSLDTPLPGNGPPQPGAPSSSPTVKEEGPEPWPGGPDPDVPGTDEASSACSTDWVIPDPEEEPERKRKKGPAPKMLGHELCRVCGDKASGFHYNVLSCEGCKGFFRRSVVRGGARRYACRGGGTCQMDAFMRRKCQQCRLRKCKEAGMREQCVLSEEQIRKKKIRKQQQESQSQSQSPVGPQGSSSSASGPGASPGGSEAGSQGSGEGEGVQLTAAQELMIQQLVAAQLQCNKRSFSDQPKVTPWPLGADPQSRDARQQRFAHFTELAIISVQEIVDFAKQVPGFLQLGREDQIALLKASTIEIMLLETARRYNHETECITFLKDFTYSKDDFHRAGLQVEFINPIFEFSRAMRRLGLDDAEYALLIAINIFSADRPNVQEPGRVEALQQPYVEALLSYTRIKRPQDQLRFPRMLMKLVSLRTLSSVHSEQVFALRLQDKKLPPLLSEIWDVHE
# Sequence of Nuclear receptor subfamily 1 group I member 2 (Homo sapiens) (O75469 whole entry, looked up, the tested form may be a part): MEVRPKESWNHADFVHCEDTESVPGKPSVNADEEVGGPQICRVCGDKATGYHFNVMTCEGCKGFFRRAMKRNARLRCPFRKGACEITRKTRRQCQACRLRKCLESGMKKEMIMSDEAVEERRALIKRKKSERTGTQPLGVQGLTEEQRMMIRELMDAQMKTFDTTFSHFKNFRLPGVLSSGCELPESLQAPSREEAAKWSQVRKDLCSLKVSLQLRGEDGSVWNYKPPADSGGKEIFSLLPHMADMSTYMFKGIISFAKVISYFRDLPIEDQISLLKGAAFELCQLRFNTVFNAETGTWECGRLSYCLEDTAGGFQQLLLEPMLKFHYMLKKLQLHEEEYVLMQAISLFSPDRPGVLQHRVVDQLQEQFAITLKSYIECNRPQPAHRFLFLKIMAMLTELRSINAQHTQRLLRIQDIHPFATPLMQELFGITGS
# Sequence of Oxysterols receptor LXR-alpha (Homo sapiens) (Q13133 whole entry, looked up, the tested form may be a part): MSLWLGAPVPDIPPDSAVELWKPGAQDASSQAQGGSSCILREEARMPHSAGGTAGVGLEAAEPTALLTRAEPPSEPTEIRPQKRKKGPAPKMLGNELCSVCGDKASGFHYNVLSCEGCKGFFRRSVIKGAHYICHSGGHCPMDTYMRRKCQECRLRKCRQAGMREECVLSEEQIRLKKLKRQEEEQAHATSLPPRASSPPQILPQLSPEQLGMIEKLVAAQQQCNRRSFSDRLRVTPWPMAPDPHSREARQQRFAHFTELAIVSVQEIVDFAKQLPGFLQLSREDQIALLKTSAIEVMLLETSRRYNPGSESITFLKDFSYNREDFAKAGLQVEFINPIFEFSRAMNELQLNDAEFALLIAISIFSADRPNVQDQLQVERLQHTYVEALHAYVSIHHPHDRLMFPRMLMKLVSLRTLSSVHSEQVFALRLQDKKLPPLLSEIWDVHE
# Sequence of human Peroxisome Proliferator-activated Receptor delta (PPARd), PPARD (gene 5467) (Q03181 whole entry, looked up, the tested form may be a part): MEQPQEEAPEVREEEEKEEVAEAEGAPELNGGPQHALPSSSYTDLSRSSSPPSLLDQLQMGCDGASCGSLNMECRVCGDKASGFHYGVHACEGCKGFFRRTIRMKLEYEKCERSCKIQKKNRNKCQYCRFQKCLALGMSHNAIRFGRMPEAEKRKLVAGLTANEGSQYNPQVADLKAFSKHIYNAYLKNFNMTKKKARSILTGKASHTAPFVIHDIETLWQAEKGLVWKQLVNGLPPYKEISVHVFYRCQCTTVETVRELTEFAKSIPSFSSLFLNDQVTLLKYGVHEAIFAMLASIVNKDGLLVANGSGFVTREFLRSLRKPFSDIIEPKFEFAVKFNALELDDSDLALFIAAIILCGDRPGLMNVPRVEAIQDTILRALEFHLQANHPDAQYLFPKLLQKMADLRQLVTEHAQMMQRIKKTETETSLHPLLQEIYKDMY
# Sequence of Nuclear receptor subfamily 4 group A member 2 (Homo sapiens) (P43354 whole entry, looked up): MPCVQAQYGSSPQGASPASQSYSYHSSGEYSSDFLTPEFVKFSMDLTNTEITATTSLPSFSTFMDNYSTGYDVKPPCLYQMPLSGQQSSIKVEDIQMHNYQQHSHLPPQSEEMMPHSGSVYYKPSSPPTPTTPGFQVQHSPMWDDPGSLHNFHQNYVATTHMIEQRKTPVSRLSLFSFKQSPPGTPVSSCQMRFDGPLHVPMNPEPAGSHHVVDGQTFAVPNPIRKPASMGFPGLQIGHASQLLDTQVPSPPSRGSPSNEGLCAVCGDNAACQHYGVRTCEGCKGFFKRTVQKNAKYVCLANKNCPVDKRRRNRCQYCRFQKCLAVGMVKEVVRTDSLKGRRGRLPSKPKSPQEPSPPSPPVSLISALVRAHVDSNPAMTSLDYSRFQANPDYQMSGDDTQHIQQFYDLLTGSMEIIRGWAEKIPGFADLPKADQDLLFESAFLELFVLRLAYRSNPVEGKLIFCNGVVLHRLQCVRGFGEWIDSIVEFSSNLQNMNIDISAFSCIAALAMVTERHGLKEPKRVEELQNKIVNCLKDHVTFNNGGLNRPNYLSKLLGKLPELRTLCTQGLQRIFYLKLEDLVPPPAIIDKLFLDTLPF
# Sequence of CCAAT/enhancer-binding protein beta (Homo sapiens) (P17676 whole entry, looked up): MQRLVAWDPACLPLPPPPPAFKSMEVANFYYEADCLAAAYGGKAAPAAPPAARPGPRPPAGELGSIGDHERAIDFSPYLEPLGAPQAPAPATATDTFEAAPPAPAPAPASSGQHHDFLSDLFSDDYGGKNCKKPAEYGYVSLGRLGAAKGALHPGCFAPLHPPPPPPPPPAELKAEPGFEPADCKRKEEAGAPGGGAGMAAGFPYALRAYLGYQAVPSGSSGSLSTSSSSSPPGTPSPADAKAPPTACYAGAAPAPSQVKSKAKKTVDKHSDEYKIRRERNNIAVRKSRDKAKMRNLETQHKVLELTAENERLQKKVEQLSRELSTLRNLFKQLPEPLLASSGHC
# Sequence of Bile acid receptor (Homo sapiens) (Q96RI1 whole entry, looked up): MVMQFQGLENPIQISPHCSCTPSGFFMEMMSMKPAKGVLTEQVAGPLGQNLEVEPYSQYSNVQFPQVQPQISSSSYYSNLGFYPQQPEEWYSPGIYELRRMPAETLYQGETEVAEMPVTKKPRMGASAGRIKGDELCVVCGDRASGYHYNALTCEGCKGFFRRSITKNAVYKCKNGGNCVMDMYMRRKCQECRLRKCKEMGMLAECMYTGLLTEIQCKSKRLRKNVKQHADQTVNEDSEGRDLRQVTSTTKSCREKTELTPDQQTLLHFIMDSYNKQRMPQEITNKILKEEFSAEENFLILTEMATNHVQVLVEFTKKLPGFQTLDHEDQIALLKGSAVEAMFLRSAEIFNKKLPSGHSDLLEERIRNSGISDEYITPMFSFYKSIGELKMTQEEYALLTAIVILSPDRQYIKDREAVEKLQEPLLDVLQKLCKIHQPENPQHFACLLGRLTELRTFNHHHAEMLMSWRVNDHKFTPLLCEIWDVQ
# Sequence of Glucocorticoid receptor (Homo sapiens) (P04150 whole entry, looked up, the tested form may be a part): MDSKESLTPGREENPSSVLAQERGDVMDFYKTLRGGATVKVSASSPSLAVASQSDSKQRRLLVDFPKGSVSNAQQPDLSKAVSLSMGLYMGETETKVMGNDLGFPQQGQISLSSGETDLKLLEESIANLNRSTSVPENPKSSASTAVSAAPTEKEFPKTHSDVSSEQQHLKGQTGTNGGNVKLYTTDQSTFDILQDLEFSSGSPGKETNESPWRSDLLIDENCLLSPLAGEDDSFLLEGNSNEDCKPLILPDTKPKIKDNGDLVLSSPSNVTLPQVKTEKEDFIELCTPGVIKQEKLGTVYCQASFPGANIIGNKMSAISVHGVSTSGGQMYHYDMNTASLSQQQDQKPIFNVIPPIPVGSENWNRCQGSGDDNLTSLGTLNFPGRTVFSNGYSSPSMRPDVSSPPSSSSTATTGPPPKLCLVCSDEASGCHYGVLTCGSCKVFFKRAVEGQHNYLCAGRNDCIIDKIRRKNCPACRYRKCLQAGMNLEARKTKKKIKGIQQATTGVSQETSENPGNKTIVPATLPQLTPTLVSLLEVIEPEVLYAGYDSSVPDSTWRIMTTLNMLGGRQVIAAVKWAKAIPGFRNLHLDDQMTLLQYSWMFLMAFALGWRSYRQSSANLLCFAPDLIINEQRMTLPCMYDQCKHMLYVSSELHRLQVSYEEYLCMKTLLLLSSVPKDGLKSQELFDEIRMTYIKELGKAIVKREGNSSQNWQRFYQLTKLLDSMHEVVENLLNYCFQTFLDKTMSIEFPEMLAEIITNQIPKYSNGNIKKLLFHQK
compound,measurement,setting,value
COC(=O)/C=C\C(=O)OC,outcome,[1],inactive
same,AC50,[2],49.6 µM (active)
same,outcome,[3],inactive
same,outcome,[4],inactive
same,outcome,[5],inactive
same,outcome,[6],inactive
same,outcome,[7],inactive
same,outcome,[8],inactive
same,outcome,[9],inactive
same,AC50,[10],20 µM (active)
same,outcome,[11],inactive
same,outcome,[12],inactive
same,AC50,[13],76.9 µM (active)
CN(C)Cc1cc(C(C)(C)C)c(O)c(C(C)(C)C)c1,outcome,[1],inactive
same,outcome,[14],inactive
same,outcome,[2],inactive
same,outcome,[4],inactive
same,outcome,[15],inactive
same,AC50,[5],29.1 µM (active)
same,outcome,[6],inactive
same,outcome,[16],inactive
same,outcome,[8],inactive
same,outcome,[9],inactive
same,AC50,[10],0.15 µM (active)
same,outcome,[10],inactive
same,outcome,[11],inactive
same,outcome,[12],inactive
CC(C)(Oc1ccc(Cl)cc1)C(=O)O,outcome,[1],inactive
same,outcome,[14],inactive
same,outcome,[4],inactive
same,outcome,[6],inactive
same,AC50,[16],69.3 µM (active)
same,outcome,[7],inactive
same,outcome,[12],inactive
same,AC50,[13],50 µM (active)
same,outcome,[17],inactive
NC(=O)c1ccc([N+](=O)[O-])cc1Cl,outcome,[1],inactive
same,outcome,[18],inactive
same,outcome,[14],inactive
same,outcome,[3],inactive
same,outcome,[6],inactive
same,outcome,[16],inactive
same,outcome,[7],inactive
same,outcome,[19],inactive
same,outcome,[12],inactive
O=C(c1ccccc1)c1ccccc1O,outcome,[2],inactive
same,outcome,[3],inactive
same,outcome,[16],inactive
same,AC50,[7],34.4 µM (active)
same,outcome,[20],inactive
same,outcome,[12],inactive
same,AC50,[13],76.9 µM (active)
Brc1ccc(Oc2ccc(Br)cc2)cc1,outcome,[4],inactive
same,outcome,[5],inactive
same,outcome,[6],inactive
same,outcome,[20],inactive
same,AC50,[13],65.4 µM (active)
same,outcome,[17],inactive
OCCc1ccccn1,outcome,[1],inactive
same,outcome,[14],inactive
same,outcome,[2],inactive
same,outcome,[3],inactive
same,outcome,[4],inactive
same,outcome,[15],inactive
same,outcome,[5],inactive
same,outcome,[6],inactive
same,outcome,[19],inactive
same,outcome,[20],inactive
same,outcome,[12],inactive
Clc1ccc(Sc2cc(Cl)c(Cl)cc2Cl)cc1,outcome,[1],inactive
same,outcome,[2],inactive
same,outcome,[3],inactive
same,outcome,[4],inactive
same,outcome,[15],inactive
same,outcome,[5],inactive
same,outcome,[16],inactive
same,AC50,[7],2.22 µM (active)
same,outcome,[19],inactive
c1cc[c]([Bi]([c]2ccccc2)[c]2ccccc2)cc1,outcome,[2],inactive
same,outcome,[15],inactive
same,AC50,[5],37.9 µM (active)
same,AC50,[7],2.73 µM (active)
same,outcome,[20],inactive
CCOC(=O)CC(=O)OCC,outcome,[18],inactive
same,outcome,[3],inactive
same,outcome,[19],inactive
same,outcome,[20],inactive
same,outcome,[17],inactive
CCCC(=O)OC,outcome,[2],inactive
same,outcome,[15],inactive
same,outcome,[5],inactive
same,outcome,[16],inactive
same,outcome,[7],inactive
CCCN[C@H]1CCc2nc(N)sc2C1,outcome,[1],inactive
same,outcome,[4],inactive
same,outcome,[15],inactive
O=C(CC(C(=O)OC1CCCCC1)S(=O)(=O)O)OC1CCCCC1 (stereo not given),outcome,[18],inactive
same,outcome,[14],inactive
same,outcome,[4],inactive
same,AC50,[16],47.7 µM (active)
same,outcome,[7],inactive
Sc1nc2ccccc2s1,outcome,[1],inactive
same,outcome,[18],inactive
same,AC50,[14],35.7 µM (active)
same,outcome,[3],inactive
same,outcome,[4],inactive
same,outcome,[6],inactive
same,AC50,[16],31 µM (active)
same,outcome,[7],inactive
same,outcome,[8],inactive
same,outcome,[9],inactive
same,AC50,[10],0.016 µM (active)
same,outcome,[11],inactive
same,outcome,[12],inactive
same,AC50,[13],69.6 µM (active)
CCC(C)C1N=C(C)C(C)S1 (stereo not given),outcome,[1],inactive
same,outcome,[3],inactive
same,outcome,[4],inactive
same,outcome,[15],inactive
same,outcome,[6],inactive
same,AC50,[7],4.45 µM (active)
CN(C)N=Nc1ccccc1,outcome,[1],inactive
same,outcome,[2],inactive
same,outcome,[4],inactive
same,outcome,[15],inactive
same,outcome,[5],inactive
same,outcome,[6],inactive
same,outcome,[20],inactive
same,outcome,[12],inactive
